Inconclusive results are not listed. Entries that show only a call come without a potency. Activity calls are given as the source filed them. Calls come from the whole dose curve; as a rule, active = well fitted inhibition curve with a large enough effect; inconclusive = small, poorly fitted or top-dose-only effect; inactive = flat fitted curve, though single readings scatter.
Potency is the fitted concentration of half-maximal effect.

Sequence of Voltage-gated inwardly rectifying potassium channel KCNH2 (Homo sapiens) (Q12809 whole entry, looked up): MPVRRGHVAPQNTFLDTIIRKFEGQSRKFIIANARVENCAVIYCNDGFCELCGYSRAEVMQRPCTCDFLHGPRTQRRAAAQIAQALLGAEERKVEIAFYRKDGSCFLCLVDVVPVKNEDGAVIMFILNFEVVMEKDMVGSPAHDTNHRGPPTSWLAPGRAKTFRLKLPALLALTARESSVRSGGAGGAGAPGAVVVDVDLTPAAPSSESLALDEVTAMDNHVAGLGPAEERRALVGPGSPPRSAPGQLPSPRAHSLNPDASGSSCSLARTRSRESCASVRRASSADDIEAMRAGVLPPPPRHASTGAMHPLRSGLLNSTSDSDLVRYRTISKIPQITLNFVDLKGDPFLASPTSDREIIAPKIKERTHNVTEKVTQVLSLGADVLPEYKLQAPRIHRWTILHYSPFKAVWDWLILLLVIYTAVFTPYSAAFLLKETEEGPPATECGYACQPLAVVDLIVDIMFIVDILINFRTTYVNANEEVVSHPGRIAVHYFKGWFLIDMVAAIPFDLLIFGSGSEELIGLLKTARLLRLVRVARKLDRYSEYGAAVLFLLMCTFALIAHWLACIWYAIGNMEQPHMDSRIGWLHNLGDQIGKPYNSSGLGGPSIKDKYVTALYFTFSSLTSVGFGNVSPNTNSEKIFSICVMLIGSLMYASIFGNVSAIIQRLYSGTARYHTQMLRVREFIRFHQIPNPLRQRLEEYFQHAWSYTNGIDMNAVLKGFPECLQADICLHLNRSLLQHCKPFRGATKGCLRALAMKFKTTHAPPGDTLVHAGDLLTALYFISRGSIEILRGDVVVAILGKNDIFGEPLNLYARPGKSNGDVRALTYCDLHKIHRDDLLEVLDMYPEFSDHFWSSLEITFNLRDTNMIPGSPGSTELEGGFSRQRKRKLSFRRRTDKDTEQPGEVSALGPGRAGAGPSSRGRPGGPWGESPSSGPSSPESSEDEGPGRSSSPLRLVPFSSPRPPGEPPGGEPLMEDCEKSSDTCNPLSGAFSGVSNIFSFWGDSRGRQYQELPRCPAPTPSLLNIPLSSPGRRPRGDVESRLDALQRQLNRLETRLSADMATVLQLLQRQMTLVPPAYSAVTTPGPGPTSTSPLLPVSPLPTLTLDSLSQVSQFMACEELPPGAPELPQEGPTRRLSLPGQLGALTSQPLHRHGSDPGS

In this experiment the target is Voltage-gated inwardly rectifying potassium channel KCNH2 (Homo sapiens) (UniProt Q12809). Put plainly: qHTS Assay for Small Molecule Inhibitors of the Human hERG Channel Activity (AID 588834).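 Note: lower thallium flux fluorescence means stronger hERG block; nearly all actives have a fitted effect of over 50% in size.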 The following applies: U2OS BacMam hERG, FluxOR thallium flux fluorescence; series mostly up to 46.1 µM. Put shortly:
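In hERG-transduced U2OS cells, dye-loaded for 1 hr at room temperature in dark, test compounds incubated 10 min at 37 °C before thallium stimulation. AC50 values derived by Hill modelling of concentration-response.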
Background: qHTS replaces the single test concentration by a dilution series.
With `NC(=O)CC[C@@H]1NC(=O)[C@H](Cc2ccccc2)NC(=O)[C@H](Cc2ccc(O)cc2)NC(=O)[C@@H](N)CSSC[C@@H](C(=O)N2CCC[C@H]2C(=O)N[C@@H](CCCN=C(N)N)C(=O)NCC(N)=O)NC(=O)[C@H](CC(N)=O)NC1=O`, the Potency entry was “inactive”. As for `CC(=O)NCCCS(=O)(=O)O`, the entry is “inactive”; as for `C=C1c2c(Cl)ccc(O)c2C(O)=C2C(=O)[C@]3(O)C(O)=C(C(N)=O)C(=O)[C@@H](N(C)C)[C@@H]3[C@@H](O)[C@H]12`, “inactive”; as for `CC1CCCC(C)N1NC(=O)c1ccc(Cl)c(S(N)(=O)=O)c1` (stereo not given), “inactive”.

With `C[C@]12CC[C@@H]3c4ccc(O)cc4CC[C@H]3[C@@H]1CC[C@@H]2OP(=O)(O)O`, the Potency result was “inactive”. As for `COc1ccc2c(c1)N(C[C@H](C)CN(C)C)c1ccccc1S2`, the figure is 8.91 µM (active); as for `N=C(N)c1ccc(/C=C/c2ccc(C(=N)N)cc2O)cc1`, “inactive”.

`CCc1cn([C@H]2C[C@H](O)[C@@H](CO)O2)c(=O)[nH]c1=O`: the Potency entry is “inactive”.

As for `COc1ccc(C[C@H](C)NC[C@@H](O)c2ccc(O)c(NC=O)c2)cc1`, the Potency was 14.1 µM (active).

With `CN[C@H](CC(C)C)C(=O)N[C@H]1C(=O)N[C@@H](CC(N)=O)C(=O)N[C@H]2C(=O)N[C@H]3C(=O)N[C@H](C(=O)N[C@@H](C(=O)O)c4cc(O)cc(O)c4-c4cc3ccc4O)[C@H](O)c3ccc(c(Cl)c3)Oc3cc2cc(c3O[C@@H]2O[C@H](CO)[C@@H](O)[C@H](O)[C@H]2O[C@H]2C[C@](C)(N)C(O)[C@H](C)O2)Oc2ccc(cc2Cl)[C@H]1O` (stereo not given in full), the Potency result is “inactive”.

These data come from PubChem BioAssay (NCATS).
